Laboratory results from PubChem BioAssay (Tox21).
Inconclusive results are not listed. A call without a number means that no potency is given here. Active and inactive are the calls of the source. Unless noted, calls come from the whole dose curve; as a rule, active = well fitted curve in the direction sought with a large enough effect in the repeat runs; inconclusive = weak or mixed curves; inactive = no such curve, though single readings can be large; an effect the other way counts as inactive or inconclusive.

How the values were obtained:
[1] = qHTS assay to identify small molecule that activate the aryl hydrocarbon receptor (AhR) signaling pathway - cell viability counter screen (AID 743086);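 note: HepG2 liver cells carrying the AhR DRE luciferase reporter; series mostly up to about 70 µM; nearly all actives have a fitted effect of over 45% in size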
Summary of the method: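 Cytotoxicity counter screen: CellTiter-Fluor signal (30 min, 37 C) in 4000 HepG2 cells/well carrying the DRE-luciferase reporter, following 24 h compound exposure at 37 C.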

[2] = biological target: Peroxisome proliferator-activated receptor gamma (Homo sapiens) (UniProt P37231); assay: qHTS assay to identify small molecule agonists of the peroxisome proliferator-activated receptor gamma (PPARg) signaling pathway (AID 743094; active = well fitted activation curve with a large enough effect in the signal ratio in the repeat runs, not every such curve was filed as active; the % refers to the signal ratio)
Summary of the method: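 Stably transfected HEK293H cells (GeneBLAzer PPARg UAS-bla) were incubated with test substances for 17 h at 37C after a 5 h pre-incubation; beta-lactamase activity was then detected by FRET substrate fluorescence.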

[3] = qHTS assay to identify small molecule antagonists of the peroxisome proliferator-activated receptor gamma (PPARg) signaling pathway - cell viability counter screen (AID 743194); conditions: Potency: co-treated with 50 nM rosiglitazone unless noted; note: nearly all actives have a fitted effect of over 55% in size; note: potency is the fitted concentration of half-maximal effect
Summary of the method: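 Viability was measured as CellTiter-Glo luminescence in GeneBLAzer PPARg UAS-bla HEK293H cells. These cells had been exposed 17 h at 37 C to compounds together with rosiglitazone at 50 nM final, with the beta-lactamase readout taken in the same wells.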

[4] = qHTS assay for small molecule agonists of the antioxidant response element (ARE) signaling pathway - cell viability counter screen (AID 743203; calls by dose curve; note: nearly all actives have a fitted effect of over 55% in size; note: potency is the fitted concentration of half-maximal effect)
Summary of the method: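 Cells (ARE-bla HepG2, 2,000/well) receive DMSO-dissolved compounds after a 5 hrs rest. Plates incubate 16 hrs at 37C/5% CO2. CellTiter-Glo luminescence is then recorded after 30 min at room temperature.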

[5] = qHTS assay for small molecule activators of the heat shock response signaling pathway - cell viability counter screen (AID 743209); note: nearly all actives have a fitted effect of over 50% in size; note: potency is the fitted concentration of half-maximal effect
Summary of the method: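 Quantitative HTS format, Tox21 10K library. HeLa cells carrying an HSE-driven beta-lactamase reporter were treated 5 h at 37 C, then assessed for viability by CellTiter-Glo luminescence.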

[6] = qHTS assay for small molecule activators of the heat shock response signaling pathway (AID 743210; active = well fitted activation curve with a large enough effect in the signal ratio in the repeat runs, with a control signal flat, not every such curve was filed as active; the % refers to the signal ratio;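 note: HeLa cells with beta-lactamase reporter driven by heat shock elements; series mostly up to about 63 µM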)
Summary of the method: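 HeLa HSE-bla cells, overnight plating; cpd in DMSO 5 h, 37 C; LiveBLAzer B/G FRET substrate 2.5 h RT; fluorescence intensity read.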

[7] = qHTS assay to identify small molecule agonists of the peroxisome proliferator-activated receptor delta (PPARd) signaling pathway - cell viability counter screen (AID 743211); note: nearly all actives have a fitted effect of over 55% in size
Summary of the method: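 Luminescent ATP viability assay (CellTiter-Glo, 30 min RT) in UAS-bla HEK293H cells carrying the PPAR delta reporter construct, 3000 cells/well, after a 17 h compound treatment at 37 C.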

[8] = biological target: Peroxisome proliferator-activated receptor delta (Homo sapiens) (UniProt Q03181); assay: qHTS assay to identify small molecule agonists of the peroxisome proliferator-activated receptor delta (PPARd) signaling pathway (AID 743212; calls by dose curve)
Summary of the method: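 HEK293H PPARd-bla cells; 5 h preincubation 37 C/5% CO2; compound (DMSO) 37 C; LiveBLAzer B/G FRET substrate 2 h RT; fluorescence intensity.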

[9] = qHTS assay to identify small molecule antagonists of the peroxisome proliferator-activated receptor delta (PPARd) signaling pathway - cell viability counter screen (AID 743213); note: nearly all actives have a fitted effect of over 50% in size; note: potency is the fitted concentration of half-maximal effect
Summary of the method: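 HEK293H cells with the PPARd UAS-bla reporter, co-treated 17 h at 37 C with compounds and L165041 (300 nM final), were lysed with CellTiter-Glo. Luminescence indicated viable cell content.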

[10] = biological target: Bile acid receptor (Homo sapiens) (UniProt Q96RI1); assay: qHTS assay to identify small molecule antagonists of the farnesoid-X-receptor (FXR) signaling pathway (AID 743217; active = well fitted inhibition curve with a large enough effect in the signal ratio in the repeat runs, not every such curve was filed as active; the % refers to the signal ratio)
Summary of the method: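 Beta-lactamase reporter under UAS control in HEK 293T cells; compound exposure 16 h at 37 °C in the presence of chenodeoxycholic acid (50 uM final); signal from B/G FRET substrate after 2 h at room temperature.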

[11] = qHTS assay to identify small molecule agonists of the farnesoid-X-receptor (FXR) signaling pathway - cell viability counter screen (AID 743218); note: nearly all actives have a fitted effect of over 45% in size; note: potency is the fitted concentration of half-maximal effect
Summary of the method: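 In GeneBLAzer FXR-UAS-bla HEK 293T cells, compounds act for 16 h at 37 C. Cell viability is then scored in the reporter wells by CellTiter-Glo, 30 min at RT, luminescence.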

[12] = biological target: Bile acid receptor (Homo sapiens) (UniProt Q96RI1); assay: qHTS assay to identify small molecule agonists of the farnesoid-X-receptor (FXR) signaling pathway (AID 743220; active = well fitted activation curve with a large enough effect in the signal ratio in the repeat runs, not every such curve was filed as active; the % refers to the signal ratio)
Summary of the method: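 Beta-lactamase reporter under UAS control in GeneBLAzer FXR HEK 293T cells (5000/well) measured with LiveBLAzer FRET substrate after 2 h at room temperature. Compound exposure lasted 16 h at 37C.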

[13] = qHTS assay to identify small molecule antagonists of the farnesoid-X-receptor (FXR) signaling pathway - cell viability counter screen (AID 743221; active = well fitted cell-killing curve with a large enough effect in the repeat runs, not every such curve was filed as active; note: nearly all actives have a fitted effect of over 50% in size; note: potency is the fitted concentration of half-maximal effect)
Summary of the method: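 In GeneBLAzer FXR-UAS-bla HEK 293T cells stimulated with 50 uM chenodeoxycholic acid (final), compounds acted for 16 h at 37 C. Viability was assessed afterwards by CellTiter-Glo luminescence.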

[14] = biological target: Vitamin D3 receptor (Homo sapiens) (UniProt P11473); assay: qHTS assay to identify small molecule agonists of the vitamin D receptor (VDR) signaling pathway (AID 743222; calls by dose curve)
Summary of the method: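 Agonist activity measured in VDR-bla reporter cells. Exposure 16 h, 37C, 5% CO2; detection by B/G FRET substrate, 2 h RT.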

[15] = biological target: Vitamin D3 receptor (Homo sapiens) (UniProt P11473); assay: qHTS assay to identify small molecule antagonists of the vitamin D receptor (VDR) signaling pathway (AID 743223; active = well fitted inhibition curve with a large enough effect in the signal ratio in the repeat runs, not every such curve was filed as active; the % refers to the signal ratio)
Summary of the method: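 Agonist 1alpha,25-dihydroxyvitamin D3 (3 nM in well) was added with each compound to VDR-bla cells preincubated 4 h. Cells stood 16 h at 37C, then FRET substrate 2 h at room temperature; fluorescence intensity recorded.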

[16] = qHTS assay to identify small molecule agonists of the vitamin D receptor (VDR) signaling pathway - cell viability counter screen (AID 743224); note: nearly all actives have a fitted effect of over 50% in size; note: potency is the fitted concentration of half-maximal effect
Summary of the method: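 VDR-bla cell line, quantitative HTS format; 16 h compound incubation (37C, 5% CO2); ATP-based CellTiter-Glo luminescence measured in the reporter assay wells.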

[17] = biological target: Aryl hydrocarbon receptor (Homo sapiens) (UniProt P35869); assay: qHTS assay to identify small molecule that activate the aryl hydrocarbon receptor (AhR) signaling pathway (AID 743085); note: nearly all actives have a fitted effect of over 15% in size; note: potency is the fitted concentration of half-maximal effect;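 for activation: HG2L7.5c1 human HepG2 liver cells with stably integrated DRE-driven firefly reporter; series mostly up to about 70 µM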
Summary of the method: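 24 h compound exposure, 37C, HepG2-derived HG2L7.5c1 cells with DRE-responsive luciferase. Readouts: fluorescence viability, then luminescence at room temperature after 30 min.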

[18] = biological target: Peroxisome proliferator-activated receptor delta (Homo sapiens) (UniProt Q03181); assay: qHTS assay to identify small molecule antagonists of the peroxisome proliferator-activated receptor delta (PPARd) signaling pathway (AID 743215; active = well fitted inhibition curve with a large enough effect in the signal ratio in the repeat runs, not every such curve was filed as active; the % refers to the signal ratio;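 note: cells stimulated with agonist L165041 at 300 nM final during compound exposure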; note: potency is the fitted concentration of half-maximal effect)
Summary of the method: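 Antagonist-mode beta-lactamase reporter screen: HEK293H cells with UAS-bla under PPARd control, stimulated by 300 nM L165041 (final) alongside test compound for 17 h at 37 C, then FRET fluorescence after 2 h substrate incubation.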

[19] = biological target: Peroxisome proliferator-activated receptor gamma (Homo sapiens) (UniProt P37231); assay: qHTS assay to identify small molecule antagonists of the peroxisome proliferator-activated receptor gamma (PPARg) signaling pathway (AID 743191; calls by dose curve; note: series mostly up to about 63 µM; nearly all actives have a fitted effect of over 30% in size)
Summary of the method: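 Beta-lactamase reporter under UAS control in HEK293H PPARg-bla cells; compound treatment 17 h at 37C. Read-out: fluorescence intensity after 1 h room-temperature incubation with LiveBLAzer B/G FRET substrate.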

[20] = qHTS assay for small molecule agonists of the antioxidant response element (ARE) signaling pathway (AID 743202; active = well fitted activation curve with a large enough effect in the signal ratio in the repeat runs, not every such curve was filed as active; the % refers to the signal ratio)
Summary of the method: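 Quantitative high-throughput format in HepG2 cells bearing an integrated ARE-beta-lactamase reporter. Compound exposure lasted 16 h at 37 C, and fluorescence was read 2 h after adding LiveBLAzer B/G substrate at room temperature.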

Aryl hydrocarbon receptor (Homo sapiens), sequence (P35869 whole entry, looked up): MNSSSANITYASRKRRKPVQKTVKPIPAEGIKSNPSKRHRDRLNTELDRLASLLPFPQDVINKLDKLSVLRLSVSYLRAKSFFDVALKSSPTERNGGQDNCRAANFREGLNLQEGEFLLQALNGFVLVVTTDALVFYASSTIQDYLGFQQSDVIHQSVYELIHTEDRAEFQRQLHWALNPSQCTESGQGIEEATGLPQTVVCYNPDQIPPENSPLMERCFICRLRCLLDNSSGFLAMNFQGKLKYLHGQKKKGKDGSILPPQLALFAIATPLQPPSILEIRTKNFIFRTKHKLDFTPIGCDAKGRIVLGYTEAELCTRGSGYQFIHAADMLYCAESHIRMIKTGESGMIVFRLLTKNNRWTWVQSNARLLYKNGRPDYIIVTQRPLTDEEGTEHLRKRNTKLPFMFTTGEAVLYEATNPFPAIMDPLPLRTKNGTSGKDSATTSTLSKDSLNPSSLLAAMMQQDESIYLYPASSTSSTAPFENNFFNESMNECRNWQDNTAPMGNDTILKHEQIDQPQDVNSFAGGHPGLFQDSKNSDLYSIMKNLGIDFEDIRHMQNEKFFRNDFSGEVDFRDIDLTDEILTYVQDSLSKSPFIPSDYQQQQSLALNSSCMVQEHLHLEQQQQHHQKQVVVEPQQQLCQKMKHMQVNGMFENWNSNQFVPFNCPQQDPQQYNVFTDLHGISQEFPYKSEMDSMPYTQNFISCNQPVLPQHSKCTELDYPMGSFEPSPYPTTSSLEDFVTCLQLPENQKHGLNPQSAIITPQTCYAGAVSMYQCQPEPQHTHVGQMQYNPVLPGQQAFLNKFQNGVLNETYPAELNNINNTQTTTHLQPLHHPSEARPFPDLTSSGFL
Peroxisome proliferator-activated receptor delta (Homo sapiens), sequence (Q03181 whole entry, looked up): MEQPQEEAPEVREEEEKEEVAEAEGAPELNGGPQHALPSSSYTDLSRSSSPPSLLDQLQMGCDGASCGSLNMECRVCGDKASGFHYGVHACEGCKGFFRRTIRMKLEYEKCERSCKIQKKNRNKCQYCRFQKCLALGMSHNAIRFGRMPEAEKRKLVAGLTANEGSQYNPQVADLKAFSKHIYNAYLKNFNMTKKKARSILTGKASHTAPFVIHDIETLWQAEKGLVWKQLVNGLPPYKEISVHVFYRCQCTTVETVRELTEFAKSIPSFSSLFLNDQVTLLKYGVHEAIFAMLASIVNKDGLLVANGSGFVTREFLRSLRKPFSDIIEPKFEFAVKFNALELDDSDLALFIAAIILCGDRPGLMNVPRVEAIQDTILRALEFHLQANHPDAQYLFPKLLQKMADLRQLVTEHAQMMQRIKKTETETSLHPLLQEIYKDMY
Vitamin D3 receptor (Homo sapiens), sequence (P11473 whole entry, looked up): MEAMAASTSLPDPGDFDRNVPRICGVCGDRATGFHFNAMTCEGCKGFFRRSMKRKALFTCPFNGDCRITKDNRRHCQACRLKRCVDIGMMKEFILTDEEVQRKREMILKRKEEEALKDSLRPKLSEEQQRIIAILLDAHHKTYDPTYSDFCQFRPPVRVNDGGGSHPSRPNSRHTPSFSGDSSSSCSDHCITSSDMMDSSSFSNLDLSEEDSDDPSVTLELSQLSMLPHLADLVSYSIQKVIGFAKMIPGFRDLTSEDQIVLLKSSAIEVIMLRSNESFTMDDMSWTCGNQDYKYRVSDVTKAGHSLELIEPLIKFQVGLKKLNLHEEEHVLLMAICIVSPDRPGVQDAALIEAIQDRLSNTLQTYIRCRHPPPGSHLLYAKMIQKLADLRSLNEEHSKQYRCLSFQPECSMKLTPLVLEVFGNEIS
Peroxisome proliferator-activated receptor gamma (Homo sapiens), sequence (P37231 whole entry, looked up): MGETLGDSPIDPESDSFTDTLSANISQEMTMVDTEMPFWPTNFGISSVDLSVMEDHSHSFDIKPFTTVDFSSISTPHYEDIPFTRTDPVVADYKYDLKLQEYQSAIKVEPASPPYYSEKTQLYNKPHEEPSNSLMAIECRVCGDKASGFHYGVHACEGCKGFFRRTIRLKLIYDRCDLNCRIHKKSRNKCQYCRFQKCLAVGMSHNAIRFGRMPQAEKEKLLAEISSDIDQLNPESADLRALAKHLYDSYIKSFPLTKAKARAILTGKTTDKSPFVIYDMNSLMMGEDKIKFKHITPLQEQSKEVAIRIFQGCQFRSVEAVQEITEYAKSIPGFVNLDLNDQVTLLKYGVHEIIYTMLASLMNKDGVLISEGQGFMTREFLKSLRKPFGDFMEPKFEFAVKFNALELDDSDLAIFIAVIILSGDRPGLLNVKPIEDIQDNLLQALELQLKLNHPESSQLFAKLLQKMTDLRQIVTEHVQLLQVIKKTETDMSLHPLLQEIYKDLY
Bile acid receptor (Homo sapiens), sequence (Q96RI1 whole entry, looked up): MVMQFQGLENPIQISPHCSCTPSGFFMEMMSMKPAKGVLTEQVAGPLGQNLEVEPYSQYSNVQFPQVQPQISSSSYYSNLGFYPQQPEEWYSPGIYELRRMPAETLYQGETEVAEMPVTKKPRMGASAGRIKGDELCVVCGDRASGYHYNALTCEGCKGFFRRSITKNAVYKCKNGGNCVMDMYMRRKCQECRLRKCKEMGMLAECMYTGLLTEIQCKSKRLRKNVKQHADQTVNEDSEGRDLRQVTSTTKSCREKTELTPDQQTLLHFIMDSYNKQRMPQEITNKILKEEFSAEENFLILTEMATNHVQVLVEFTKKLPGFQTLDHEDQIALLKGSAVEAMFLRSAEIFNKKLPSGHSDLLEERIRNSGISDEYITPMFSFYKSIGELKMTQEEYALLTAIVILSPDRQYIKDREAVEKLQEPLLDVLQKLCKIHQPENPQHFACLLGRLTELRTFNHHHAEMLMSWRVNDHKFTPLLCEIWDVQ

Row | SMILES | Potency [1] | Potency [2] | Potency [3] | Potency [4] | Potency [5] | Potency [6] | Potency [7] | Potency [8] | Potency [9] | Potency [10] | Potency [11] | Potency [12] | Potency [13] | Potency [14] | Potency [15] | Potency [16] | Potency [17] | Potency [18] | Potency [19] | Potency [20]
1 | Oc1ccc([C@H]2CNCc3c2ccc(O)c3O)cc1O | inactive | inactive | inactive | inactive | inactive | inactive | inactive | inactive | inactive | inactive | inactive | inactive | inactive | inactive | inactive | inactive |  |  |  | 
2 | CC(C)c1c(CN(C)C(C)Cc2ccccc2)n(C)n(-c2ccccc2)c1=O (stereo not given) |  | inactive |  | inactive | inactive |  | inactive | inactive | 13.3 µM (active) |  |  | inactive | inactive | inactive |  | inactive | inactive |  |  | 
3 | N#Cc1c2ccccc2cc2ccccc12 |  |  | inactive | inactive | inactive |  |  |  | inactive |  |  |  | inactive |  |  | inactive | inactive |  |  | 
4 | O.O.O.O.O.O.O.O=S(=O)([O-])[O-].[Co+2] |  |  |  | inactive | inactive |  |  |  | inactive |  |  |  | inactive |  |  | inactive | inactive |  |  | 
5 | CCC[CH2][Sn]([CH2]CCC)([O]C(C)=O)[O]C(C)=O |  |  | 2.78 µM (active) | 6.17 µM (active) |  |  |  |  |  |  | 11.1 µM (active) |  | 17.5 µM (active) |  |  |  | inactive | 19.7 µM (active) |  | 
6 | CCCCn1cc[n+](C)c1 (tested in a mixture with another compound) |  |  |  | inactive | inactive |  | inactive |  | inactive |  | inactive |  | inactive |  |  |  | inactive |  |  | 
7 | O=c1c2ccccc2c(=O)c2c1cc(Cl)c1[nH]c3c([nH]c12)c(Cl)cc1c(=O)c2ccccc2c(=O)c13 | inactive | inactive |  | inactive | inactive | inactive | inactive | inactive |  | inactive | inactive | inactive | inactive | inactive | inactive | inactive |  | inactive | inactive | inactive
8 | COP(=S)(NC(C)C)Oc1ccc(C)cc1[N+](=O)[O-] (stereo not given) | inactive | inactive | inactive | inactive | inactive | inactive | inactive | inactive | inactive | inactive | inactive | inactive | inactive | inactive | inactive | inactive |  | inactive |  | inactive
9 | FC(F)C(F)(F)OCC(Cn1cncn1)c1ccc(Cl)cc1Cl (stereo not given) |  |  | inactive | inactive | inactive | inactive |  | inactive |  |  | inactive | inactive |  | inactive | inactive |  | 6.82 µM (active) |  |  | 
10 | [Cl][Hg][c]1ccccc1 |  |  | 0.776 µM (active) | 1.72 µM (active) | 3.09 µM (active) |  |  |  | 2.19 µM (active) |  | 1.55 µM (active) |  | 1.38 µM (active) | inactive |  | 692 nM (active) | inactive |  |  | 
11 | Nc1ccc(N=Nc2ccccc2)cc1 |  |  |  | inactive | inactive |  |  |  |  |  |  |  |  |  |  |  | 26.5 µM (active) |  |  | 
